In PubChem BioAssay:
The source made the active and inactive calls. No rule for the calls is given here.

Biological target: Pantothenate synthetase (Mycobacterium tuberculosis (strain ATCC 25618 / H37Rv)) (UniProt P9WIL5)
Assay: Coupled enzyme confirmation of inhibitors against recombinant Mtb PanC (AID 375);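 also: 0% = full reaction with vehicle and 100% = no enzyme background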
Settings: coupled enzyme assay; at 10 µM, active compounds read high

Chain of Pantothenate synthetase (Mycobacterium tuberculosis (strain ATCC 25618 / H37Rv)) (P9WIL5 whole entry, looked up): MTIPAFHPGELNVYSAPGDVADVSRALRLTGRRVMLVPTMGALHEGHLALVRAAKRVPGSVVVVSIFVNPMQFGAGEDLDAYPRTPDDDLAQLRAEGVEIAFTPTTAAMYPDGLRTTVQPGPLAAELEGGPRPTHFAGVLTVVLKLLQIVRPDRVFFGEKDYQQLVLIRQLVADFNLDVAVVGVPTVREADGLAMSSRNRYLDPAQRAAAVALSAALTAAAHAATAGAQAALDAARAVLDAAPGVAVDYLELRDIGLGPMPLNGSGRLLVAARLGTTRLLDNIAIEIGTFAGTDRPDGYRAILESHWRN

Question: Which inhibition does the source give for `Cc1ccccc1NC(=O)Cc1nnc(SCC(=O)N2CCN(c3ccccc3)CC2)n1C` here?
Answer: 4% (inactive)

Question: With `N#CC1=C(N)Oc2cc(O)ccc2C1C1CCCCC1` (configuration not stated) as the compound, how does the inhibition read?
Answer: 0% (inactive)

Question: How did the inhibition turn out when `COCCNC(=O)CN1CCN(C(c2ccccc2)c2ccccc2)CC1` was run?
Answer: 2% (inactive)

Question: For `CSC1CCCCC1(O)CSc1nc2c(cc1C#N)CCCC2` (configuration not stated), which inhibition is on record?
Answer: 4% (inactive)

Question: Which inhibition does the source give for `CCN(C(=O)c1cccs1)c1nnc(-c2ccncc2)s1` here?
Answer: 0% (inactive)

Question: For `COc1ccc(CC(=O)NCc2ccccc2)cc1S(=O)(=O)N1CCOCC1`, which inhibition is on record?
Answer: 0% (inactive)

Question: For `COc1ccc(/C(O)=C2\C(=O)C(=O)N(c3cc(C)on3)C2c2ccccc2OC)cc1` (configuration not stated), which inhibition is on record?
Answer: 0% (inactive)

Question: Which inhibition does the source give for `COc1cc(OC)c2c(c1)OC(c1ccc(OC)c(OC)c1)C(O)C2=O` (configuration not stated) here?
Answer: 1% (inactive)

Question: Which inhibition does the source give for `CC(=O)OC1c2ccccc2C(=O)N1c1ccccc1C` (configuration not stated) here?
Answer: 1% (inactive)

Question: Which inhibition does the source give for `CCC(=O)N1CCCc2cc(S(=O)(=O)N3CCCc4ccccc43)ccc21` here?
Answer: 4% (inactive)

Question: Which inhibition does the source give for `CS(=O)(=O)c1ccc2nc(NC(=O)c3cccs3)sc2c1` here?
Answer: 0% (inactive)

Question: With `COc1cccc(NC(=O)N2CCCC2C(=O)NC(C)C)c1` (configuration not stated) as the compound, how does the inhibition read?
Answer: 0% (inactive)

Question: How did the inhibition turn out when `CCN1C(=O)C(C(=O)Nc2ccc(OC)cc2)C2CC1(C)Oc1ccccc12` (configuration not stated) was run?
Answer: 0% (inactive)

Question: For `CCOC(=O)C(CC)Sc1ncnc2nc[nH]c12` (configuration not stated), which inhibition is on record?
Answer: 0% (inactive)

Question: For `CC1=C(C(=O)Nc2cccnc2)C(c2ccc(C(C)C)cc2)n2ncnc2N1` (configuration not stated), which inhibition is on record?
Answer: 1% (inactive)

Question: Which inhibition does the source give for `O=C(Nc1cccc2ccccc12)N1CCN(c2ccccc2)CC1` here?
Answer: 3% (inactive)

Question: How did the inhibition turn out when `O=c1ccc(S(=O)(=O)N2CCC(Cc3ccccc3)CC2)c[nH]1` was run?
Answer: 0% (inactive)
